High-throughput results (PubChem)
Shown are actives, neighbours in structure and some others; about 12% of the full set was active somewhere.
L3MBTL1 block: blocks human L3MBTL1; Q9Y468; AlphaScreen L3MBTL1–H3K9me1 peptide binding; Potency, µM (doses to about 57.1 µM), most hits filed as inhibitors; actives 0.66% (n = 230,000); also: nearly all actives have a fitted effect of over 60% in size
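First, the protein-peptide complex forms for 30 min at room temperature (L3MBTL1 50 nM, biotinylated H3K9me1 peptide 75 nM). Next, compounds are pin-transferred and incubated 30 min. Finally, AlphaScreen beads are added and read after 30 min.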
Sfp inh: blocks B. subtilis Sfp PPTase activity; Biochemical Sfp PPTase activity, qHTS; Potency, µM, most hits filed as inhibitors; actives 3.5% (n = 310,000); AID 1490;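 also: the enzyme is Sfp with the accession as filed and its product quenches rhodamine fluorescence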
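Buffer: 50 mM Hepes-Na pH 7.6, 10 mM MgCl2, 0.01% Nonidet P-40, 0.01% BSA. Enzyme 15 nM, pre-exposed to compound 15 min; substrates then added and fluorescence change tracked over 30 min.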
HP1b chromo inh: inhibitors of HP1-beta chromodomain binding to methylated histone tails. actives 0.56% (n = 390,000). P83916. Potency, µM (doses to about 114 µM), actives largely listed as inhibitors. AlphaScreen HP1-beta / biotin-H3K9me3 peptide binding; also: nearly all actives have a fitted effect of over 70% in size
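AlphaScreen: HP1-beta (50 nM) preformed 30 min with biotin-H3(1-18)K9me3 peptide (50 nM) in PBS pH 7.4, 0.01% Tween-20. Compound added for 30 min at RT, then streptavidin donor/nickel chelate acceptor beads (10 ug/mL) for 30 min.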
G9a block: G9a (human) methyltransferase inhibition. Potency, µM (titrated, usually from 102 µM), usual class: inhibitors. AID 504332. actives 8.8% (n = 350,000). Q96KQ7. G9a H3K9 monomethylation, AlphaScreen, 2 h; also: nearly all actives have a fitted effect of over 75% in size
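Quantitative HTS format: methyltransferase activity on a biotin-tagged H3K9 peptide is measured by AlphaScreen, using a rabbit anti-monomethyl-H3K9 antibody with streptavidin donor and anti-IgG acceptor beads. Final levels are 20 nM enzyme, 500 nM peptide, 20 uM SAM; 2 h RT.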
BAZ2B inh: BAZ2B (human) inhibition; Potency, µM (doses to about 114 µM), actives largely listed as inhibitors; Q9UIF8; AID 504333; actives 4.4% (n = 360,000); AlphaScreen BAZ2B-H3K14Ac peptide displacement; also: nearly all actives have a fitted effect of over 60% in size
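AlphaScreen displacement of biotin-H3(5-23)K14Ac peptide (50 nM final) from BAZ2B (50 nM final) in PBS pH 7.4, 0.01% Tween-20; complex preformed 30 min RT, then compounds (top 110 uM) 30 min RT, beads 20 min dark.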
JMJD2A Tudor inh: JMJD2A Tudor domain (human) inhibition. O75164. AlphaScreen JMJD2A-Tudor / H3K4me3 peptide binding. Potency, µM (top dose mostly 114 µM), hits mostly inhibitors. actives 4.4% (n = 390,000); also: nearly all actives have a fitted effect of over 50% in size
Large screens that a line does not name were inactive; ! = not active in a repeat. Calls follow the shape of the dose curve; as a rule, active = well fitted curve in the direction sought with a large enough effect; inconclusive = small, poorly fitted or top-dose-only effect, or another doubt; inactive = no such curve, though single readings can be large; an effect the other way counts as inactive or inconclusive.

Cc1nn2c(-c3cccc(NC(=O)c4ccccc4)c3)nnc2c2ccccc12	none (no result: L3MBTL1 block, Sfp inh)
CN(C)CCN1C(=O)C(=O)/C(=C(/O)c2ccc3c(c2)OCCO3)C1c1ccccn1 (configuration not stated)	Sfp inh inconclusive, G9a block 32µM, BAZ2B inh 56µM
O=C(CNC(=O)c1ccco1)OCc1cccc(Cl)c1	G9a block 50.1µM
O=C1C=C(c2cc3ccccc3o2)C[C@@H](c2ccc(F)cc2)C1	none (no result: Sfp inh)
CCN(CC)CCNS(=O)(=O)c1ccc2[nH]cc(C(=O)O)c(=O)c2c1	L3MBTL1 block inconclusive, G9a block inconclusive, BAZ2B inh inconclusive, JMJD2A Tudor inh 56.2µM
Cc1cc(=O)[nH]c(SCC(=O)c2ccc(C(C)C)cc2)n1	G9a block inconclusive
CCN(CC)CCCN=C1N[C@@H](c2ccccc2)C(C(=O)OC)=C(C)N1CC	G9a block 40µM!, BAZ2B inh 79µM, JMJD2A Tudor inh 32µM
CCOc1ncccc1C(=O)Nc1cccc(S(=O)(=O)N2CCOCC2)c1	none (no result: Sfp inh, G9a block, BAZ2B inh)
CCC(=O)Nc1cccc(-c2nnc(SCC(=O)c3ccccc3)n2C)c1	Sfp inh 79µM, HP1b chromo inh inconclusive, G9a block inconclusive, JMJD2A Tudor inh 40µM (no result: BAZ2B inh)
COc1cc(C2c3c([nH]c(=O)[nH]c3=O)Nc3ccc4ccccc4c32)cc(OC)c1OC (configuration not stated)	Sfp inh 56µM, HP1b chromo inh 71µM, G9a block inconclusive, BAZ2B inh 56µM, JMJD2A Tudor inh inconclusive (no result: L3MBTL1 block)
CCOC(=O)c1cccc(NC(=O)c2cc3cc4cc(OC)ccc4nc3s2)c1	G9a block inconclusive, JMJD2A Tudor inh inconclusive (no result: L3MBTL1 block, Sfp inh)
Cn1c(-c2ccccc2)cnc1SCC(=O)N1CCCc2ccccc21	HP1b chromo inh inconclusive, G9a block inconclusive, BAZ2B inh 45µM, JMJD2A Tudor inh inconclusive
NC(=O)CC[C@H](NC(=O)c1ccc(F)cc1)C(=O)OCC(=O)NCc1ccc(F)cc1	JMJD2A Tudor inh 14.1µM
Nc1nc(SC2c3cccc4cccc(c34)C2NS(=O)(=O)c2ccccc2)n[nH]1 (configuration not stated)	HP1b chromo inh inconclusive, G9a block 3.2µM, BAZ2B inh inconclusive
NC(=O)[C@@H]1CCOc2c(F)cc([N+](=O)[O-])cc2C(=O)N[C@@H](CO)C(=O)NCC(=O)N1	G9a block inconclusive
COc1ccc(C(C#N)N2N=C(C)CC2c2ccccc2)cc1 (configuration not stated)	G9a block 44.7µM (no result: L3MBTL1 block)
CC1CCN(S(=O)(=O)c2ccc3c(c2)N(CC(=O)NCCc2ccc(Cl)cc2)C(=O)CO3)CC1	none (no result: L3MBTL1 block, Sfp inh)
O=[N+]([O-])c1ccc(Cl)cc1Sc1nc2ccccc2o1	L3MBTL1 block inconclusive, HP1b chromo inh 13µM, G9a block inconclusive, BAZ2B inh 14µM, JMJD2A Tudor inh 45µM
CCCc1nn(C)c2c(=O)[nH]c(-c3ccccc3OCC)nc12	G9a block inconclusive
COc1cc(N=Nc2ccc3ccccc3c2)ccc1O	L3MBTL1 block inconclusive, HP1b chromo inh inconclusive, BAZ2B inh 25.1µM, JMJD2A Tudor inh 39.8µM
CC(=O)Nc1ccc2ccccc2c1	none (no result: L3MBTL1 block)
O=C(O)c1cc(-c2ccc(/C=C3\NC(=O)N(c4ccc(Cl)cc4)C3=O)o2)ccc1Cl	L3MBTL1 block 7.9µM, Sfp inh 50µM, HP1b chromo inh inconclusive, G9a block 10µM, BAZ2B inh 45µM, JMJD2A Tudor inh 32µM
CN(C)C(CNC(C(=O)Nc1ccc([N+](=O)[O-])cc1Br)c1ccccc1)c1ccccc1 (configuration not stated)	HP1b chromo inh inconclusive, G9a block inconclusive, JMJD2A Tudor inh 35µM (no result: BAZ2B inh)
COc1ccc(CC(=O)OC(C)C(=O)NCc2ccc3c(c2)OCO3)cc1OC (configuration not stated)	none (no result: Sfp inh)
CCOc1ccc(-c2cn3c(n2)sc2cc(C(=O)NC(C)C45CC6CC(CC(C6)C4)C5)ccc23)cc1 (configuration not stated)	none (no result: L3MBTL1 block, Sfp inh)
N#Cc1ccc(OCC(=O)NCC2COc3ccccc3O2)cc1 (configuration not stated)	none (no result: Sfp inh)
COc1ccc(-c2cc(C(F)(F)F)nc(S(=O)(=O)CCCC(=O)Nc3ccccc3C(F)(F)F)n2)cc1OC	none (no result: L3MBTL1 block, Sfp inh)
O=C(C1CCN(C2CC(=O)N(c3ccc(F)cc3)C2=O)CC1)N1CCOCC1 (configuration not stated)	G9a block inconclusive, JMJD2A Tudor inh inconclusive (no result: L3MBTL1 block)
CCOc1ccc(C(Nc2cccnc2)c2cc(Cl)c3cccnc3c2O)cc1 (configuration not stated)	L3MBTL1 block inconclusive, Sfp inh inconclusive, HP1b chromo inh inconclusive, BAZ2B inh 44.7µM, JMJD2A Tudor inh 39.8µM (no result: G9a block)
Cc1ccc(CNC(=O)Cc2ccc(NC(=O)N3CCSc4ncccc43)cc2)cc1	none (no result: L3MBTL1 block, Sfp inh)
COc1ccc(N2CCN(C(CNC(C)=O)c3ccco3)CC2)cc1 (configuration not stated)	G9a block inconclusive
COc1cc(C(=S)N2CCOCC2)cc(OC)c1OS(=O)(=O)c1ccc(NC(C)=O)cc1	none
COc1ccc(OC)c(CCNc2nc3ccccc3c3nc(-c4cccnc4)nn23)c1	none (no result: L3MBTL1 block, Sfp inh)
CCOc1ccc2oc(=O)cc(CN3CCN(c4cc(C)ccc4C)CC3)c2c1	none (no result: L3MBTL1 block, Sfp inh)
COc1ccc(S(=O)(=O)N2CCC(N3CCCCC3)CC2)cc1	Sfp inh inconclusive, HP1b chromo inh inconclusive, G9a block inconclusive, BAZ2B inh 70.8µM, JMJD2A Tudor inh 8.91µM
